Experimental data as given in ChEMBL document CHEMBL4513216, “Probing the Open Global Health Chemical Diversity Library for Multistage-Active Starting Points for Next-Generation Antimalarials” (ACS Infect Dis, 2020).
About 8,600 (12%) of roughly 69,000 compounds showed an effect of 50% or more. The entries come from a sample that favours strong results as a whole.

These molecules were tested on Plasmodium berghei (assay: Screen against P. berghei liver stage (PbLuc), transformed with Luciferase, at 10uM). Conditions: tested at 10 uM.
Format: functional, HepG2

Row | Structure (SMILES) | INHIBITION
1 | COc1cccc(OCC(=O)N2CCCSCC2CN2CCOCC2)c1 (configuration not stated) | 44.9%
2 | Cc1cc2ccncc2n1CC1(O)CCN(C(=O)c2ccncc2)CC1 | 7.19%
3 | Cn1ccc(C2CCCCCN2C(=O)c2cccnc2)n1 (configuration not stated) | -1.16%
4 | Fc1ccc(OCC2CCCO2)c(NCc2noc(C3CC3)n2)c1 (configuration not stated) | 35.5%
5 | CN(C)C(=O)c1c[nH]nc1C1CCN(S(=O)(=O)c2ccc(Cl)cc2)CC1 | 24.8%
6 | Cc1cnn(CCNCC(O)COc2ccc(F)cc2)c1 (configuration not stated) | 54.4%
7 | Cc1cc(CN2CCOC(CNc3cccnn3)C2)on1 (configuration not stated) | 2.3%
8 | O=C(O)c1ccc(C2CCCN(Cc3ccc(-c4cc[nH]n4)o3)C2)cc1 (configuration not stated) | -10.4%
9 | CCOc1ccnc(N2CCCN(C(=O)c3cc[nH]c3C)CC2)n1 | -7.31%
10 | Cc1nc(CN2CCCC(CCc3ccc(F)c(F)c3)C2)c[nH]1 (configuration not stated) | 55.7%
11 | CCc1ccc2c(C3CN(S(C)(=O)=O)C3)ncn2c1 | 40.8%
12 | Cn1ncc(N2CCC(CNC3CC(c4ccccc4)C3)CC2)cc1=O (configuration not stated) | 63.7%
13 | COCc1nc(CNc2cccc(-c3nc(C)c(C)o3)c2)cs1 | 65.3%
14 | COC(=O)C1=NOC(Cc2cc(OC)c3c(c2)OCO3)C1 (configuration not stated) | 10.7%
15 | CCN1CC(NC(=O)Nc2nc(C)n(C(C)C)n2)CC1=O (configuration not stated) | 64.4%
16 | CC1(C)CNC(=O)CN(C(=O)Cc2ccccc2)C1 | -1.99%
17 | CCN1CC(C(=O)NCc2ccnc(-n3cccn3)c2)CC1=O (configuration not stated) | -12.33%
18 | N#Cc1ccc(C(=O)O)nc1C=Cc1cccc(Br)c1 | 39.4%
19 | CCN1C[C@H]2C3(CCN(S(C)(=O)=O)CC3)CC[C@@]2(C(=O)N(C)C)C1 | 44.8%
20 | Cc1nc(N2CCCC2)nc2c1CCN(C(=O)CN(C)C)CC2 | 20.1%
21 | COc1cc2c(cc1OC)C(=O)C(Sc1nnnn1C)C2 (configuration not stated) | 26.4%
22 | Cc1nc(CN2CCCC2c2nc(C(C)C)no2)cs1 (configuration not stated) | 36.8%
23 | CC(C)CC(=O)N1CCN(C(=O)NC(C)C)CC2(CC(=O)N(C)C2)C1 (configuration not stated) | 34.4%

Row | Structure (SMILES) | INHIBITION
24 | Cc1ccsc1C(=O)N1CCc2ncc(CN(C)C)n2CC1 | 62.9%
25 | O=C(COc1ccccc1)N1CCCC1c1ccc[nH]1 (configuration not stated) | -23.3%
26 | CN(Cc1cccc(C(N)=O)c1)Cc1nc2c(cnn2C)c(=O)[nH]1 | -29.7%
27 | OCCNC1CCc2cc3c(cc21)OCCO3 (configuration not stated) | 55.1%
28 | Cc1nn(C)c(C)c1CN1CCN(CC2(O)CCCN(C)C2)CC1 (configuration not stated) | 20.9%
29 | O=C(NCCc1cccs1)[C@]12COC[C@H]1CN(C1CCOCC1)C2 | 61.1%
30 | CN(C)c1nccc(C2CN(C(=O)CO)C2)n1 | 1.5%
31 | Cn1cc(CN2CCc3c(nnn3C)C2COCc2ccccc2)cn1 (configuration not stated) | -90.3%
32 | O=C(N[C@H]1COC[C@@H]1N1CCCC1)c1csc(-c2cccs2)n1 | 34.2%
33 | CC(NC(=O)NCCCc1n[nH]c(N)c1C#N)c1ccccc1 (configuration not stated) | 31%
34 | Cc1occc1C(=O)N1C[C@@H]2CCCO[C@@H]2[C@H](NS(C)(=O)=O)C1 | 43%
35 | CCc1nc2n(n1)CC(NCC(=O)Nc1cc(C(C)(C)C)no1)CC2 (configuration not stated) | -13.5%
36 | CC1=NOC2(CCN(Cc3c[nH]c4ccccc34)CC2)C1 | 43.3%
37 | Cn1ncc(N2CCC(CNC3CC(C)(C)CC(C)(C)C3)C2)cc1=O (configuration not stated) | 72.3%
38 | CN(Cc1ccco1)Cc1ccccc1CNC(=O)c1cnc[nH]1 | 69.3%
39 | CNC(=O)CN1CCC2(CCCN(CC3CCOC3)C2)CC1 (configuration not stated) | 8.6%
40 | Cc1nc(C)n(CC2CCCN2CC(=O)Nc2cc(C)on2)n1 (configuration not stated) | 40.2%
41 | CC(C)(C)c1n[nH]c(C2CN(C(=O)c3csnn3)CCO2)n1 (configuration not stated) | 11.1%
42 | COc1ccc(Br)cc1CN(C)C(C)c1nc(C)no1 (configuration not stated) | 4.82%
43 | COCCN1CCCc2sc(C(=O)Nc3ccc(C)nc3)nc21 | 16.9%
44 | CCc1ccc(CN2CCC3(CC2)C(=O)N(C)CCN3CC2CC2)cc1 | -17.1%
45 | CCCc1n[nH]c(C2CN(C(=O)CCc3cscn3)CCO2)n1 (configuration not stated) | 25.3%
46 | c1cc2c(c(-c3cc(N4CCOCC4)ncn3)c1)CCNC2 | 58.6%

Row | Structure (SMILES) | INHIBITION
47 | CCN1C[C@@H]2[C@@H](OC)CCN(C(=O)Cc3ccsc3)[C@@H]2C1 | 11.2%
48 | CCN1Cc2c(C(=O)NC(C)C)ncn2-c2ccccc2S1(=O)=O | 31.1%
49 | CN1CCN(Cc2cn3c(n2)CN(C(=O)c2ccccn2)CC3)CC1 | 25.1%
50 | O=C(NCCNc1cnccn1)N1CCCCCC1 | 47%
51 | Cc1cc(C)nc(Nc2cc(C)nc(C3CCN(C(C)C)C3)n2)n1 (configuration not stated) | 11.685%
52 | CCC(=O)NC(C)c1ccccc1C (configuration not stated) | 10.06%
53 | CCOCCn1nc(C2CCNCC2)n(Cc2ccccc2)c1=O | 8.51%
54 | CCn1cc(C(=O)n2nc(C)cc2C)c(S(=O)(=O)N2CCCCC2)n1 | 29.7%
55 | O=C(CCS(=O)(=O)c1ccccc1)NC1CCOC2(CCOCC2)C1 (configuration not stated) | 12.1%
56 | CN(C)C(=O)C1CN(Cc2ccsc2)CCN(S(C)(=O)=O)C1 (configuration not stated) | 20.8%
57 | CCN(C)S(=O)(=O)N1CCCC(CO)(CC=C(C)C)C1 (configuration not stated) | -3.96%
58 | CC(C)[C@H](NS(C)(=O)=O)C(=O)NCc1cc(-c2cccc(Cl)c2)nn1C | 45.6%
59 | Cc1nc(-c2ccc(F)cc2)cc(C2CCNCC2)n1 | 54.5%
60 | Cc1ccc(-c2cc(CNC(=O)N3CCCN(C)CC3)on2)cc1 | 35.9%
61 | Cc1ccnc(NCc2cn3c(C)csc3n2)n1 | -125%
62 | CCCn1nccc1NC(=O)CN1CCc2cnc(CC)nc2C1 | 23.6%
63 | CC(C)CC(=O)N1C[C@H]2CCCN(S(=O)(=O)c3ccc(Cl)s3)[C@H]2C1 | -29.9%
64 | CCC(Nc1ccc(CCN2CCOCC2)cc1)C(N)=O (configuration not stated) | -28.8%
65 | Cc1cc(SC(C)(C)C)ccc1NCC(=O)NC(N)=O | 32%
66 | Cc1nn(Cc2ccccc2)c(C)c1CNC1CCc2ncnn2C1 (configuration not stated) | -10.1%
67 | CCOC(=O)CNC(=O)NCc1cccn1Cc1cccc(C)c1 | 45.8%
